# “And” between values parts separate entries of the source, which are not always exact repeats. Equal values may be shown once. About 79,000 compounds went through this panel and 15% of them were active in at least one assay; those are over-represented in the sample as a whole. Where a structure was tested more than once in an assay, its records may differ in their call. The source made the active and inactive calls. Rule as the data show it: active = growth inhibition above about 70%; inactive = the rest.
# Tests used:
# [1] = NCI Yeast Anticancer Drug Screen. Data for the rad50 strain (AID 155);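 also: 0% = growth of vehicle-only cultures of the same strain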; details: S. cerevisiae rad50 strain growth inhibition, stronger effect = higher value
# Procedure, shortened: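 Readout: growth inhibition relative to vehicle-treated cultures. Compound exposure was carried out in a genetically defined yeast strain deficient in DNA damage repair.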
# [2] = NCI Yeast Anticancer Drug Screen. Data for the mec2-1 strain (AID 157); details: S. cerevisiae mec2-1 strain, stronger effect = higher value
# Procedure, shortened: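 Using mec2-1 yeast: add compound, measure growth, express inhibition versus vehicle-treated cultures.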
# [3] = NCI Yeast Anticancer Drug Screen. Data for the sgs1 mgt1 strain (AID 161);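 also: 0% = growth of cultures given vehicle only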; details: S. cerevisiae sgs1 mgt1 strain, stronger effect = higher value
# Procedure, shortened: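 Growth of a repair-deficient yeast mutant was monitored after compound treatment and expressed as inhibition relative to vehicle-treated cultures.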
# [4] = NCI Yeast Anticancer Drug Screen. Data for the bub3 strain (AID 167); details: S. cerevisiae bub3 mutant strain, stronger effect = higher value
# Procedure, shortened: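 Readout: yeast growth inhibition, expressed relative to vehicle-only wells. The test organism is a mutant strain from a panel with lesions in DNA repair or checkpoint genes.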
# [5] = NCI Yeast Anticancer Drug Screen. Data for the mlh1 rad18 strain (AID 175); details: S. cerevisiae mlh1 rad18 strain growth inhibition, stronger effect = higher value
# Procedure, shortened: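 Steps: expose repair-defective yeast to compound; measure growth; express inhibition against vehicle-treated controls.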
# [6] = NCI Yeast Anticancer Drug Screen. Data for the cln2 rad14 strain (AID 165);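 also: 0% = growth equal to vehicle treated cultures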; details: S. cerevisiae cln2 rad14 strain, stronger effect = higher value
# Procedure, shortened: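 Yeast strain cln2 rad14, bearing defects in cell cycle control and DNA repair, serves as the test system; values reflect growth inhibition compared with vehicle.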
# [7] = at 5.0 µM (retest, dose inferred, filed as 0.5)
# [8] = at 50.0 µM (retest, dose inferred, filed as 5.0)
SMILES,"growth inhibition [1, 7]","growth inhibition [1, 8]",growth inhibition ([1]; at 50.0 µM),"growth inhibition [2, 7]","growth inhibition [2, 8]",growth inhibition ([2]; at 50.0 µM),"growth inhibition [3, 7]","growth inhibition [3, 8]",growth inhibition ([3]; at 50.0 µM),"growth inhibition [4, 7]","growth inhibition [4, 8]",growth inhibition ([4]; at 50.0 µM),"growth inhibition [5, 7]","growth inhibition [5, 8]",growth inhibition ([5]; at 50.0 µM),"growth inhibition [6, 7]","growth inhibition [6, 8]",growth inhibition ([6]; at 50.0 µM)
CC(=O)OCC1OC([S-])C(OC(C)=O)C(OC(C)=O)C1OC(C)=O.CC[PH+](CC)CC.CC[PH+](CC)CC.[Au].[Au] (stereo unspecified),100% (active),99% (active),89.8% (active),99% (active),99% (active),92% (active),99% (active),99% (active),92% (active),99% (active),99% (active),89.9% (active),96% (active),98% (active),90% (active),,,
C=CCN(CC=C)CC(C(C)=O)C(c1ccccc1)c1c(O)c2ccccc2oc1=O (stereo unspecified),,,,28% (inactive),28% (inactive),74.2% (active),23% (inactive),23% (inactive),84.2% (active),27% (inactive),27% (inactive),78.8% (active),32% (inactive),32% (inactive),80.2% (active),13% (inactive),13% (inactive),81.2% (active)
C/C(=N\N)C(CN1CCCCC1)C(c1ccccc1)c1c(O)c2ccccc2oc1=O (stereo unspecified),,,,1% (inactive),1% (inactive),63.8% (inactive),3% (inactive),3% (inactive),81.7% (active),3% (inactive),3% (inactive),76.3% (active),8% (inactive),8% (inactive),80% (active),4% (inactive),4% (inactive),74% (active)
C[C@H]1CCC/C=C/[C@@H]2C[C@H](O)C[C@H]2[C@H](O)/C=C/C(=O)O1,5% (inactive) and 15% (inactive),98% (active) and 99% (active),,10% (inactive) and 26% (inactive),99% (active) and 100% (active),,13% (inactive) and 21% (inactive),99% (active),90.3% (active) and 5.45% (inactive) and 90.8% (active),4% (inactive) and 31% (inactive),97% (active) and 98% (active),90.8% (active) and 1.65% (inactive) and 90.9% (active),17% (inactive) and 42% (inactive),99% (active),90.8% (active) and 13.7% (inactive) and 39% (inactive),7% (inactive) and 27% (inactive),99% (active),
Clc1c(Cl)c(Cl)c([S][Pb]([c]2ccccc2)([c]2ccccc2)[c]2ccccc2)c(Cl)c1Cl,91% (active),85% (active),98.5% (active),96% (active),92% (active),98.4% (active),94% (active),42% (inactive),98.8% (active),,,,92% (active),92% (active),98.3% (active),84% (active),89% (active),97.7% (active)
Cn1cnc(C(=N)[Se])c1N,63% (inactive),94% (active),83.4% (active),30% (inactive),91% (active),71% (active),,,,51% (inactive),94% (active),91.4% (active),78% (active),94% (active),67.7% (inactive),2% (inactive),15% (inactive),-24.8% (inactive)
CCOP(=S)(OCC)OC(c1ccc(Cl)cc1)c1ccc(Cl)cc1,3% (inactive),-11% (inactive),12.8% (inactive),0% (inactive),-7% (inactive),6.2% (inactive),7% (inactive),-20% (inactive),0.25% (inactive),,,,-1% (inactive),-11% (inactive),11.6% (inactive),6% (inactive),-29% (inactive),15.8% (inactive)
CCC1(CC)C(=O)[N-]C(=O)[N-]C1=O.[Au+].[Au+].c1ccc([PH+](c2ccccc2)c2ccccc2)cc1.c1ccc([PH+](c2ccccc2)c2ccccc2)cc1,99% (active),94% (active),1.75% (inactive),99% (active),97% (active),80.6% (active),,,,99% (active),90% (active),2.2% (inactive),98% (active),96% (active),4.65% (inactive),95% (active),96% (active),35.1% (inactive)
O=[N+]([O-])C(Br)CO (stereo unspecified),2% (inactive),91% (active),76% (active),2% (inactive),99% (active),89% (active),3% (inactive),94% (active),79% (active),7% (inactive),99% (active),94% (active),4% (inactive),97% (active),88.1% (active),,,
CC1(C)C(=O)C=CC2(C)C1CC(O)C1(C)C2CCC2(C)C(c3ccoc3)OC(=O)C3OC321 (stereo unspecified),15% (inactive),16% (inactive),86.8% (active),,,,11% (inactive),52% (inactive),82.7% (active),3% (inactive),12% (inactive),82.2% (active),16% (inactive),18% (inactive),44.5% (inactive),4% (inactive),8% (inactive),76.5% (active)
CCN(CC)C1CC(O[C@H]2C[C@](O)(C(=O)CO)Cc3c(O)c4c(c(O)c32)C(=O)c2c(OC)cccc2C4=O)OC(C)C1O (stereo partly specified),,,,99% (active),99% (active),99.3% (active),99% (active),99% (active),99.5% (active),98% (active),99% (active),99% (active),98% (active),96% (active),99.3% (active),97% (active),98% (active),98.8% (active)
CCCCCC(O)C1C(=O)OC(C)C(O)/C=C/C=C/C=C/C=C/C=C(\C)C(O)C(O)C(O)CC(O)CC(O)CC(O)CC(O)CC1O (stereo unspecified),,,-5.85% (inactive) and -8.05% (inactive) and -2.3% (inactive),,,-36.5% (inactive) and -20% (inactive) and -0.45% (inactive),,,-2.25% (inactive) and -8.45% (inactive) and -33% (inactive),,,-2.15% (inactive) and 4.5% (inactive) and 11% (inactive),,,17.9% (inactive) and -47.9% (inactive) and 0.55% (inactive),,,-14.2% (inactive) and -5% (inactive) and -4.05% (inactive)
CCN(CCCl)c1cc(CN(C)C)cc(NC(=O)c2ccc(C(=O)Nc3cccc(N(CCCl)NN)c3)cc2)c1,-6% (inactive),91% (active),89.4% (active),-5% (inactive),98% (active),98.2% (active),10% (inactive),98% (active),-2.7% (inactive),-16% (inactive),92% (active),97.8% (active),25% (inactive),97% (active),98.5% (active),,,
CC[N+](C)(CC)CCNC(=O)C(O)(c1ccccc1)c1ccccc1,-8% (inactive),40% (inactive),92.7% (active),-13% (inactive),52% (inactive),95.5% (active),-6% (inactive),36% (inactive),96.5% (active),-5% (inactive),23% (inactive),95.1% (active),-1% (inactive),40% (inactive),94.4% (active),,,
O=[As]c1ccc(Cl)cc1Cl (stereo unspecified),100% (active),99% (active),99.7% (active),100% (active),100% (active),99.7% (active),99% (active),100% (active),99.7% (active),99% (active),100% (active),99.2% (active),100% (active),99% (active),99.3% (active),,,
COC1=CC2=CCC3C(CCC4(C)C3CCC4(C)OC(C)=O)C2(C)CC1 (stereo unspecified),-2% (inactive),66% (inactive),51.4% (inactive),2% (inactive),43% (inactive),36.5% (inactive),0% (inactive),82% (active),56.4% (inactive),-12% (inactive),24% (inactive),76.6% (active),-2% (inactive),76% (active),55.5% (inactive),,,

# Reference: PubChem BioAssay (NCI)
